The subject of experiment [1] is Human papillomavirus type 1a protein E7 (residues 44-93). Nature of the experiment: small molecules binding HPV E7 44-93 – biochemical, small-molecule microarray, residues 44-93, 635 nm fluorescence, primary screen (AID 1108).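 Note: E7 fragment applied at 1 µg/mL in TBST for 1 h at 4 C; score combines spot fluorescence with its signal to noise ratio.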 Particulars: fluorescence 635 nm, higher = more signal.
Experiment [2] is described as follows: hepatitis C replication reporter changes, two-sided – Huh7 cells, luciferase reporter, HCV replication inhibitor project, primary screen (AID 1109).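 Note: huh7 hepatoma cells harbouring a luciferase neomycin HCV replicon reporter; luciferase luminescence as measure of HCV replicon replication; test concentration not given here.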 As to conditions: Huh7 HCV replicon luciferase reporter, 48 h; higher = more signal.
Experiment [3] addresses Left-right determination factor 2 (Homo sapiens) (UniProt O00292). The experiment in a line: small molecules binding LEFTY2 protein – biochemical, small-molecule microarray, 635 nm fluorescence scan, primary screen (AID 1110). Particulars: higher = more signal.
The target in experiment [4] is Calmodulin-1 (Homo sapiens) (UniProt P0DP23). Nature of the experiment: small molecules binding calmodulin-1 with EGTA – biochemical, small-molecule microarray, Cy5-labelled CALM1, profiling panel (AID 1111).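 Note: labelled calmodulin applied in Tris saline Tween buffer holding calcium plus EGTA and DTT.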 As to conditions: Cy5-CALM1 binding fluorescence, higher = more signal.
For experiment [5] the target is unchanged. Nature of the experiment: small molecules binding Ca-loaded calmodulin-1 – biochemical, small-molecule microarray, Cy5-labelled CALM1, plus calcium, artefact control for SMM control-protein annotation, profiling panel (AID 1112).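 Note: score merges spot fluorescence with signal to noise from triplicate slides.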 As to conditions: Cy5-CALM1 binding fluorescence, higher = more signal.
Experiment [6] can be described thus: probe aWnt5a binding to arrayed compounds – biochemical, biotinylated probe, 635/667 nm fluorescence, primary screen (AID 1113).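 Note: score merges 667 nm fluorescence intensity with signal-to-noise per printed feature.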 As to conditions: small-molecule microarray, higher = more signal.
Experiment [7] in a line: probe aShh binding to arrayed compounds – biochemical, biotinylated probe, 635/667 nm fluorescence, primary screen (AID 1114).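 Note: probe is biotin-labelled aShh protein from a stem cell growth factor screen; measures binding of labelled protein to compounds printed on the slide; score merges feature fluorescence at 667 nm with signal-to-noise.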 Particulars: small-molecule microarray, higher = more signal.
A short description of experiment [8]: probe aNog binding to arrayed compounds – biochemical, biotinylated probe, 635/667 nm fluorescence, primary screen (AID 1115).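 Note: probe is biotinylated aNog protein used at 0.15 µg/mL for 1 h at 4 C; z-score combines 667 nm fluorescence of each spot with its signal to noise.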 Particulars: small-molecule microarray, higher = more signal.
For experiment [9], the target named is Torsin-1A-interacting protein 1 (Homo sapiens) (UniProt Q5JTV8). Nature of the experiment: compound microarray binding of lysate hLAP1 – cell lysate, small-molecule microarray, COS7 lysate, 635/667 nm fluorescence, primary screen (AID 1116). Particulars: 635 nm fluorescence, higher = more signal.
Chain of Torsin-1A-interacting protein 1 (Homo sapiens) (Q5JTV8 whole entry, looked up): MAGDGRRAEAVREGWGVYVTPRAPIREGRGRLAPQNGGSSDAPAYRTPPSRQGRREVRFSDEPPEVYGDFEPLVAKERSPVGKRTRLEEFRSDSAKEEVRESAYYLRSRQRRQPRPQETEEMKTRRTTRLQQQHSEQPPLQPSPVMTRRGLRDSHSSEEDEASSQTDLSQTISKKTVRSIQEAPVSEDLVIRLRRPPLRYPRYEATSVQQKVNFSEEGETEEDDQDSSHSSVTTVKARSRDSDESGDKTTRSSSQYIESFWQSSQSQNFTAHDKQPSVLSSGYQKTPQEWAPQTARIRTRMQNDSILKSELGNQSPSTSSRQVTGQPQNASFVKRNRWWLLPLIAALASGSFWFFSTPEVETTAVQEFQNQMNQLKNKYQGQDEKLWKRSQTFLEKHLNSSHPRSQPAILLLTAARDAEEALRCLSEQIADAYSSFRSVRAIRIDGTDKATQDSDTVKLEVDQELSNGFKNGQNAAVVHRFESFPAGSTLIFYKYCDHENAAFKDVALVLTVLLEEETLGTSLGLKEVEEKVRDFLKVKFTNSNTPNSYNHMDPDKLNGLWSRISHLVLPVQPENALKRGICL
The target in experiment [10] is Alpha-bungarotoxin (Bungarus multicinctus) (UniProt P60615). Nature of the experiment: compounds binding labelled alpha-BTX control protein – biochemical, small-molecule microarray, Alexa647 label, 635/667 nm fluorescence, artefact control for SMM control protein annotation, profiling panel (AID 1117). As to conditions: alpha-BTX-A647 binding fluorescence, higher = more signal.
Chain of Alpha-bungarotoxin (Bungarus multicinctus) (P60615 whole entry, looked up): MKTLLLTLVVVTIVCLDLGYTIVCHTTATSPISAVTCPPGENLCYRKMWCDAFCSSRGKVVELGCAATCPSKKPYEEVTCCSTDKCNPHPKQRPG

Experiment [11] has as its target Albumin (Bos taurus) (UniProt P02769). Nature of the experiment: compounds binding labelled BSA control protein – biochemical, small-molecule microarray, Alexa647 label, 635/667 nm fluorescence, artefact control for SMM control protein annotation, profiling panel (AID 1118).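 Note: score merges 667 nm emission intensity and signal-to-noise per printed compound spot.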 As to conditions: BSA-A647 binding, fluorescence 635 nm, higher = more signal.
Experiment [12] can be described thus: probe aXIP binding to arrayed compounds – biochemical, NeuroSMM set, 635/667 nm fluorescence, primary screen (AID 1119).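 Note: probe is the protein aXip251-270 applied at 1 µg/mL to compound-printed slides; binding of probe to printed compounds measured as 667 nm fluorescence plus signal to noise.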 Particulars: small-molecule microarray, higher = more signal, called active from +8 up or from −8 down.
Experiment [13] can be described thus: probe aNOTCH3 binding on compound microarray – biochemical, small-molecule microarray, 635/667 nm fluorescence, primary screen (AID 1120).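 Note: probe is a biotin-tagged antibody raised against NOTCH3 rather than NOTCH3 protein; score merges spot fluorescence near 667 nm with spot signal to noise.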 As to conditions: higher = more signal.
The nature of experiment [14]: probe aNOTCH2 binding on compound microarray – biochemical, small-molecule microarray, 635/667 nm fluorescence, primary screen (AID 1121).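 Note: score merges feature fluorescence read at 667 nm with its signal to noise.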 As to conditions: higher = more signal.
Experiment [15] deals with Carbonic anhydrase 2 (Homo sapiens) (UniProt P00918). The experiment in a line: compounds binding carbonic anhydrase 2 – biochemical, small-molecule microarray, Alexa647-labelled CAII, profiling panel (AID 1122). Particulars: CAII-A647 binding fluorescence, higher = more signal.
Experiment [16] in a line: COS7 lysate on small-molecule microarray, probe aHis, 635 nm (AID 1123).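 Note: z-score combines 667nm fluorescence intensity with signal-to-noise per printed compound spot.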 As to conditions: COS7 cell lysate, fluorescence, higher = more signal.
Experiment [17] is described as follows: probe aLAP1 signal on lysate-treated microarray – cell lysate, small-molecule microarray, COS7 lysate, primary screen (AID 1124).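 Note: lysate comes from COS7 cells expressing LAP1 and is applied at 0.3 µg/mL; score merges spot fluorescence near 667 nm with signal-to-noise over triplicate slides.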 Particulars: probe aLAP1, fluorescence, higher = more signal.
Experiment [18] deals with Sam68 (KHDRBS1). The experiment in a line: compounds binding KHDRBS1 protein – biochemical, small-molecule microarray, 635 nm fluorescence, primary screen (AID 1125).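 Note: score merges 667 nm channel intensity with signal to noise over triplicate slides.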 As to conditions: higher = more signal.
For experiment [19], the system named is Chordin-like protein 2 (CHRDL2). The experiment in a line: compounds binding chordin-like 2 – biochemical, small-molecule microarray, 635 nm fluorescence, primary screen (AID 1126).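 Note: printed compound slides probed with Chrdl2 protein at 4 µg/mL for 1 h at 4 C; score merges 667 nm emission intensity with signal to noise over three replicate slides.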 As to conditions: fluorescence 635 nm, higher = more signal.
Experiment [20] addresses Concanavalin-A (Canavalia ensiformis) (UniProt P02866). The experiment in a line: compounds binding concanavalin A lectin – biochemical, small-molecule microarray, Alexa647 label, 635 nm, artefact control for SMM control protein annotation, primary screen (AID 1127).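 Note: z combines 667 nm emission intensity with signal-to-noise across three replicate slides.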 Particulars: ConA-A647 binding fluorescence, higher = more signal.

Structures are written as SMILES. The source made the active and inactive calls.

Chain of Albumin (Bos taurus) (P02769 whole entry, looked up): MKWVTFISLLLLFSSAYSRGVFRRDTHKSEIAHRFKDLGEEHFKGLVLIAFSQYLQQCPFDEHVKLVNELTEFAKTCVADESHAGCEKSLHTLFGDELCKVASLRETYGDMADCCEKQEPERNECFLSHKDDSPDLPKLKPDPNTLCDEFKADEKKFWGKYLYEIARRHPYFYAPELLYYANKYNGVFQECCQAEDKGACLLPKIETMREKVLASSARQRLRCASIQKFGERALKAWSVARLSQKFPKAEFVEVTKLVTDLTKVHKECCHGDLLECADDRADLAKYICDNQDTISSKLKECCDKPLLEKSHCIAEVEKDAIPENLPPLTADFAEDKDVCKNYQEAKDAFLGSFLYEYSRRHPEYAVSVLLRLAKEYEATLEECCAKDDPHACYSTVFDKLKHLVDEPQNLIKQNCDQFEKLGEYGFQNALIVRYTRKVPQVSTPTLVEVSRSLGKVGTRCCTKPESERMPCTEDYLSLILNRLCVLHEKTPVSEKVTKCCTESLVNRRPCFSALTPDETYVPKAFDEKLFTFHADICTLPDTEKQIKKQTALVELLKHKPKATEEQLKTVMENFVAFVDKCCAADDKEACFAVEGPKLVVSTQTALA
Chain of Concanavalin-A (Canavalia ensiformis) (P02866 whole entry, looked up): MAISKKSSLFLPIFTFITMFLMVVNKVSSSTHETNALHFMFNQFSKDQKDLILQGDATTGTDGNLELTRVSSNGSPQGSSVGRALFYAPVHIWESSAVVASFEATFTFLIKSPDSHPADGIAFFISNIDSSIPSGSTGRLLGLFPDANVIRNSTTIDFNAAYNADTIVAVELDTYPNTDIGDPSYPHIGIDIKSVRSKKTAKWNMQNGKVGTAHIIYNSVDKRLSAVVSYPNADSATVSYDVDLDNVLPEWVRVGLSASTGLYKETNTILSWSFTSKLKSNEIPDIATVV
Chain of Left-right determination factor 2 (Homo sapiens) (O00292 whole entry, looked up): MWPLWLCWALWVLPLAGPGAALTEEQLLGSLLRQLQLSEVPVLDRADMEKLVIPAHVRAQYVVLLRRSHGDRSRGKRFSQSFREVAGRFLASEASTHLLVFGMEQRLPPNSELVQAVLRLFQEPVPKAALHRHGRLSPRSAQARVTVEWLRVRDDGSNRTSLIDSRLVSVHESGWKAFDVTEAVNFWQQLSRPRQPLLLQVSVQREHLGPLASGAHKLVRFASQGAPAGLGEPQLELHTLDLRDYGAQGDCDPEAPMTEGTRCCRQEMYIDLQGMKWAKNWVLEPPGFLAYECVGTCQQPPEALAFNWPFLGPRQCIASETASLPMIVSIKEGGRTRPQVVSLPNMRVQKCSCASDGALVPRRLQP

Turning to `COCCCNC(=O)[C@@H]1c2ccccc2C(=O)N(Cc2ccccc2C(F)(F)F)[C@H]1c1ccc(CO)cc1`, the composite z-score is 0.367 in experiment [1]; -0.431 in experiment [3]; -0.119 in experiment [4]; 0.423 in [5]; -0.152 in [6]; -0.266 in experiment [7]. Moreover, the composite z-score in experiment [8] was 0.265; in experiment [9], 0.612; in experiment [10], -0.295; in [11], -1.34; in experiment [13], -0.186; in [14] it was -0.131. Further, the composite z-score in [15] is 0.389; in experiment [16] it was 1.19; in experiment [17] it was 0.216; in experiment [18], 0.433; in experiment [19], -0.781; in experiment [20], -0.264. This compound also returned a z-score in [2] of -0.469. Also, in [12], the composite Z-score is -0.0662 (inactive).

For `O=C1NC(=O)C2C1C=CC(C(O)c1ccc3c(c1)OCO3)N2Nc1ccccn1` (stereo not given), the composite z-score in [1] is -0.945; in experiment [3], 0.324; in experiment [4], 0.151; in experiment [5] it was -0.197; in experiment [6], -0.0524; in experiment [7], -0.0769. Moreover, the composite z-score was 0.677 in [8]; 0.493 in experiment [9]; 0.498 in [10]; 0.939 in [11]; -0.0324 in experiment [13]; -0.12 in experiment [14]. Also, the composite z-score in experiment [15] came out at 0.555; in experiment [16] it was 2.99; in [17] it was 0.183; in [18], 0.153; in experiment [19], 0.704; in [20], 0.667. Moreover, in [2], the z-score was 0.0264. In experiment [12], the composite Z-score is 0.246 (inactive).

On to `[N-]=[N+]=Nc1ccccc1[C@@H]1OC(c2ccc(OCCCO)cc2)=N[C@]1(CCS(=O)(=O)c1ccccc1)C(=O)NCCN1CCOCC1`, for which the composite z-score in experiment [1] turned out to be 1.47; in experiment [3], 0.382; in experiment [4] it was 0.03; in [5], 0.0093; in experiment [6] it was 0.0814; in experiment [7], 0.337. Moreover, the composite z-score in experiment [8] was 0.675; in experiment [9], 1.26; in [10], 0.737; in [11], 0.734; in experiment [13], 0.178; in [14], -0.0267. For the same compound, the composite z-score was 0.485 in [15]; 2.71 in [16]; 0.21 in [17]; 1.29 in experiment [18]; -0.22 in [19]; 0.478 in [20]. The compound further registered a z-score in experiment [2] of -0.485. Further, in experiment [12], the composite Z-score is 0.131 (inactive).

For the compound `C=C(COC)/C(=C/C[C@@H](OC(=O)c1ccncc1)c1ccc(OCCO)cc1)c1cnc2ccccc2c1`, the composite z-score in [1] is 1.3; in [3], 1.12; in [4], 0.695; in [5] it was -0.604; in experiment [6], 0.0151; in [7] it was -0.167. The composite z-score in experiment [8] was 0.827; in [9] it was 1.66; in experiment [10], 1.5; in experiment [11], 0.646; in [13], 0.321; in [14], -0.0804. The composite z-score in experiment [15] was found to be 0.854; in experiment [16] it was 0.514; in [17], 0.39; in [18] it was 1.31; in experiment [19] it was 1.53; in experiment [20], 1.15. This compound also came in with a z-score in [2] of -1.59. The composite Z-score in experiment [12] was -0.41 (inactive).

As for `COCCCNC(=O)[C@]1(CCC(=O)OC(C)(C)C)N=C(c2ccc(OCCCO)cc2)O[C@@H]1c1ccccc1`, the composite z-score in experiment [1] was 1.49; in experiment [3], -0.737; in experiment [4] it was 1.59; in [5], 1; in experiment [6], -0.0203; in [7], -0.0248. The composite z-score in experiment [8] was -0.0076; in experiment [9] it was 1.49; in experiment [10], 1.6; in [11], 0.968; in experiment [13], 0.246; in experiment [14], 0.221. Moreover, the composite z-score was 0.871 in experiment [15]; 3.17 in experiment [16]; 0.62 in experiment [17]; 0.881 in experiment [18]; -0.0833 in experiment [19]; -0.354 in experiment [20]. This compound also had a z-score in [2] of -0.151. Moreover, in experiment [12], the composite Z-score is 0.977 (inactive).

Source of the values: PubChem BioAssay.
